# Measured values from PubChem BioAssay (NCATS).
# Results filed as inconclusive are left out. The source made the active and inactive calls. The call rests on the fitted dose curve; in most records, active means well fitted inhibition curve with a large enough effect; inconclusive means small, poorly fitted or top-dose-only effect; inactive means flat fitted curve, though single readings scatter.
# Tested on: CRL-7250
# Assay: Cytotoxic Profiling of Annotated Libraries Using Quantitative High-Throughput Screening (AID 1296008); further: nearly all actives have a fitted effect of over 60% in size
# Settings: Five cell lines viability, CellTiter-Glo ATP luminescence, 48-72 h; max response: stronger effect = lower value
# Procedure, shortened: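 Compounds were pin-transferred onto cells and incubated 48 or 72 hr at 37 degree Celsius, 95% humidity. CellTiter-Glo was added, plates sat 10 min at room temperature, then ATP-coupled luminescence was imaged as the viability read-out.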
# On the % scale 0 is the no-effect control and ±100 the full control effect; potency means the concentration at half of the fitted maximal effect.
SMILES,outcome,Potency,max response
CC1(C)CC[C@]2(C(=O)O[C@@H]3O[C@H](CO)[C@@H](O)[C@H](O)[C@H]3O)CC[C@]3(C)C(=CCC4[C@@]5(C)C[C@@H](O)[C@H](O)C(C)(C)C5[C@H](O)C[C@]43C)[C@@H]2[C@@H]1O (some centres undefined),inactive,–,–
COc1cc(C2c3cc4c(c(O)c3CC(CO)C2C(=O)O)OCO4)cc(OC)c1O (centres undefined),–,3.17 µM (active),–
Cn1cncc1C(N)(c1ccc(Cl)cc1)c1ccc2c(c1)c(-c1cccc(Cl)c1)cc(=O)n2C (centres undefined),–,23.1 µM (active),–
CC1=CC(=O)[C@H]2C(C)(C)CCC[C@]2(C)[C@@]1(O)CO,–,–,-8.81% (inactive)
COc1cc(-c2ncn(/C=C\C(=O)OC(C)C)n2)cc(C(F)(F)F)c1,–,4.11 µM (active),–
C[C@@H]1O[C@@H](O[C@H]2[C@H](OC(=O)[C@]34CCC(C)(C)C[C@H]3C3=CCC5[C@@]6(C)C[C@H](O)[C@H](O[C@@H]7O[C@H](CO)[C@@H](O[C@H]8OC[C@](O)(CO)[C@H]8O)[C@H](O)[C@H]7O)[C@@](C)(CO)C6[C@H](O)C[C@@]5(C)[C@]3(C)C[C@H]4O)OC[C@H](O)[C@@H]2O)[C@H](O)[C@H](O)[C@H]1O[C@@H]1OC[C@@H](O)[C@H](O[C@@H]2OC[C@](O)(CO)[C@H]2O)[C@H]1O (some centres undefined),inactive,–,–
N#Cc1cc(F)cc(-c2nc(-c3ccccn3)no2)c1,–,–,1.54% (inactive)
COc1ccc(N(C)c2nc(C)nc3ccccc23)cc1,–,0.0103 µM (active),–
C[C@@H]1C(=O)O[C@H]2[C@H](O)C34[C@H]5C[C@@H](C(C)(C)C)C36[C@@H](OC(=O)[C@@H]6O)O[C@@]4(C(=O)O5)[C@@]12O (some centres undefined),–,–,3.72% (inactive)
COC(=O)Cc1cc2c(c([N+](=O)[O-])c1)N(C(=O)CC[C@H](N)C(=O)O)CC2,–,–,-4.18% (inactive)
CNC(=O)c1cccc(-c2ccc3c(N4CCOC[C@@H]4C)nc(N4CCOC[C@@H]4C)nc3n2)c1,–,0.58 µM (active),–
CC(O)/C=C/C1(O)C(C)C(O[C@@H]2O[C@H](CO)[C@@H](O)[C@H](O)[C@H]2O)C(O)CC1(C)C (some centres undefined),–,–,0.975% (inactive)
C(#Cc1nc2ncccc2nc1OCCN1CCCC1)c1ccccc1,–,6.51 µM (active),–
C=CC(=O)Nc1cc(Nc2nccc(-c3c[nH]c4ccccc34)n2)c(OC)cc1N(C)CCN(C)C,–,18.4 µM (active),–
C[C@@H]1O[C@@H](O[C@H]2[C@@H]3C=CO[C@@H](O[C@@H]4O[C@H](CO)[C@@H](O)[C@H](O)[C@H]4O)[C@@H]3[C@@]3(CO)O[C@@H]23)[C@H](OC(=O)/C=C/c2ccccc2)[C@H](O)[C@H]1O,–,–,-0.445% (inactive)
COC(=O)N(C)c1c(N)nc(-c2nn(Cc3ccccc3F)c3ncccc23)nc1N,inactive,–,–
Cc1ccc(C)c(OCCn2cc(C(=O)O)c3ccccc32)c1,–,–,-3.65% (inactive)
COC1CC(O[C@H]2CC[C@@]3(C)C(CCC4C3[C@H](OC(C)=O)[C@@H](OC(=O)/C=C/c3ccccc3)[C@]3(C)C(C(C)=O)CC[C@]43O)C2)OC(C)C1OC1CC(OC)C(OC2CC(OC)C(OC3OC(C)C(OC4OC(CO)C(O)C(O)C4O)C(OC)C3O)C(C)O2)C(C)O1 (some centres undefined),–,–,-13.2% (inactive)
CC(C)CNCc1ccc(-c2ccccc2S(=O)(=O)N2CCCC2)cc1,–,–,1.47% (inactive)
C=CC/C=C\C/C=C\CCCCCCCc1cccc(O)c1C(=O)O,inactive,–,–

SMILES,outcome,Potency,max response
CCNCc1nc2c(N)nc3ccccc3c2n1CC(C)(C)O,inactive,–,–
COC(=O)C1=COC(O[C@@H]2O[C@H](CO)[C@@H](O)[C@H](O)[C@H]2O)[C@H]2[C@@H]1[C@H](OC(=O)CCc1ccc(O)cc1)C[C@]2(C)O (some centres undefined),inactive,–,–
CC(=O)c1ccc2c(c1)C(O)C(C(C)(C)O)O2 (centres undefined),–,–,-0.999% (inactive)
CC(C)[C@@H]1C(=O)N(S(C)(=O)=O)[C@@H]2CCN(C(=O)/C=C/CN3CCCCC3)[C@H]21,inactive,–,–
COc1c2c(c(C)c3c1C(=O)OC3)OC1(C)CC(O)C34OC(OC)(CC(OC(C)=O)C3(C)C1C2)OC4(C)C (centres undefined),inactive,–,–
C[C@@H]1O[C@@H](O[C@H]2[C@H](O)[C@@H](O[C@@H]3O[C@H](CO)[C@@H](O)[C@H](O[C@@H]4O[C@H](CO)[C@@H](O)[C@H](O)[C@H]4O)[C@H]3O)[C@H](O[C@H]3CC[C@@]4(C)C(=CC[C@@H]5C4CC[C@@]4(C)C5C[C@@H]5OC6(CC[C@@](C)(CO[C@@H]7O[C@H](CO)[C@@H](O)[C@H](O)[C@H]7O)O6)[C@@H](C)[C@@H]54)C3)O[C@@H]2CO)[C@H](O)[C@H](O)[C@H]1O (some centres undefined),–,–,-2.4% (inactive)
C[C@H](C(=O)NC1CCCC1)N(C(=O)Cn1nnc(-c2ccc3c(c2)OCO3)n1)C1CCCCC1,inactive,–,–
CC1=CC2/C=C(\C)CC[C@@H](O)[C@@H](O)[C@@H]3O[C@@H]3C(=O)[C@]23C(=O)N[C@@H](CC(C)C)[C@@H]3[C@@H]1C (some centres undefined),–,–,-29.8% (inactive)
COC(=O)C[C@H]1[C@]2(C)C3=C(C)[C@H](c4ccoc4)C[C@H]3O[C@@H]2[C@H](OC(C)=O)C2[C@](C)(C(=O)OC)C=CC(=O)[C@@]21C (some centres undefined),–,–,0.289% (inactive)
CCO[C@@H]1OC(=O)C[C@@H]1NC(=O)[C@@H]1CCCN1C(=O)[C@@H](NC(=O)c1ccc(N)c(Cl)c1)C(C)(C)C,–,–,1.63% (inactive)
C=C1C(=O)O[C@@H]2/C=C(\C)C(=O)/C=C/[C@](C)(O)C[C@@H](OC(=O)C(C)C)[C@@H]12,–,4.04 µM (active),–
COc1c/c(=C2\C=c3ccccc3=N2)[nH]/c1=C\c1[nH]c(C)cc1C,–,1.84 µM (active),–
CC1=C(C(=O)OCc2ccccc2)C(c2ccc(-c3ccccc3)cc2)NC(=O)N1CCCCCC(=O)O (centres undefined),–,–,-0.424% (inactive)
O=C(Cc1ccc(-c2ccccc2)cc1)NC1CCC1,inactive,–,–
CC(C)C1=CC2C(CC[C@]2(C)O)[C@](C)(O)CC1 (some centres undefined),–,–,-11.6% (inactive)
Cc1c2cc(c(C(=O)O)c1C)OC1OC(C(O)C(O)C1O)C(O)C(O)C1OC(O2)C(O)C(O)C1O (centres undefined),–,–,-20.3% (inactive)
C=C1CC[C@H]2[C@@](C)(CCC(O)[C@@]2(C)CO)[C@@H]1CCC1=CCOC1=O (some centres undefined),–,–,0.497% (inactive)
COc1ccc([C@@H]2OC[C@H]3[C@@H]2CO[C@@H]3c2ccc(OC3OC(CO)C(O)C(O)C3O)c(OC)c2)cc1OC (some centres undefined),–,–,-6.62% (inactive)
CC(C)c1cc(C(=O)N2CC[C@@H](NC(=O)C3CC3)C2)n[nH]1,–,–,-17.8% (inactive)
